Experimental data published in PubChem BioAssay (NCI).
The panel holds about 79,000 compounds, 15% with a hit somewhere; the sample as a whole holds those more often. The source made the active and inactive calls. No stated cut-off is given here; in the data, active means growth inhibition above about 70%; inactive means the rest.

What was measured:
[1] = NCI Yeast Anticancer Drug Screen. Data for the wt1 strain (AID 149);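 further: 0% = growth of vehicle-treated wt1 cultures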; conditions: S. cerevisiae wt1 strain (SPY 50644) growth inhibition, stronger effect = higher value
Outline: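 wt1 yeast, compound-treated; % growth inhibition vs vehicle control.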

[2] = NCI Yeast Anticancer Drug Screen. Data for the rad50EPP+ strain (AID 151);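 further: 0% = growth of vehicle-treated control cultures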; conditions: S. cerevisiae rad50 mutant strain, stronger effect = higher value
Outline: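 Vehicle-normalised growth inhibition; rad50EPP+ yeast strain, altered in DNA damage repair, compound-treated.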

[3] = NCI Yeast Anticancer Drug Screen. Data for the mgt1 strain (AID 153); conditions: S. cerevisiae mgt1 mutant growth inhibition, stronger effect = higher value
Outline: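 Vehicle-normalized growth inhibition is determined in mgt1 yeast, a strain selected for a defined alteration in DNA repair or cell cycle control.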

[4] = NCI Yeast Anticancer Drug Screen. Data for the rad50 strain (AID 155);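 further: 0% = growth of vehicle-only cultures of the same strain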; conditions: S. cerevisiae rad50 strain growth inhibition, stronger effect = higher value
Outline: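 Genetically altered yeast (DNA repair pathway); compound treatment; growth inhibition vs vehicle ctrl.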

[5] = NCI Yeast Anticancer Drug Screen. Data for the mec2-1 strain (AID 157); conditions: S. cerevisiae mec2-1 strain, stronger effect = higher value
Outline: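 Mutant yeast (mec2-1) grown with compound; growth inhibition relative to vehicle control reported.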

[6] = NCI Yeast Anticancer Drug Screen. Data for the rad14 strain (AID 159);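 further: 0% = growth of vehicle-treated control cultures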; conditions: S. cerevisiae rad14 strain growth inhibition, stronger effect = higher value
Outline: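 Test compounds were applied to a repair-deficient yeast strain. Its growth was then compared with that of cultures given vehicle alone, and inhibition was expressed relative to those controls.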

[7] = NCI Yeast Anticancer Drug Screen. Data for the sgs1 mgt1 strain (AID 161);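 further: 0% = growth of cultures given vehicle only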; conditions: S. cerevisiae sgs1 mgt1 strain, stronger effect = higher value
Outline: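 Compounds are added to genetically altered yeast, and growth is compared with cultures given vehicle alone to give percent inhibition.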

[8] = NCI Yeast Anticancer Drug Screen. Data for the CLN2oe strain (AID 163);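 further: 0% = growth of vehicle-only control cultures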; conditions: S. cerevisiae CLN2oe strain, stronger effect = higher value
Outline: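 Compounds are applied to yeast harbouring a defined cell-cycle control change; reduced growth compared with vehicle-treated controls gives the value.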

[9] = NCI Yeast Anticancer Drug Screen. Data for the cln2 rad14 strain (AID 165);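 further: 0% = growth equal to vehicle treated cultures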; conditions: S. cerevisiae cln2 rad14 strain, stronger effect = higher value
Outline: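 Readout is yeast growth inhibition versus vehicle-treated controls, using a strain with cln2 and rad14 alterations exposed to compound.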

[10] = NCI Yeast Anticancer Drug Screen. Data for the bub3 strain (AID 167); conditions: S. cerevisiae bub3 mutant strain, stronger effect = higher value
Outline: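 Yeast carrying a defined mutation is treated with each compound, and growth is compared with that of vehicle-exposed cells to give inhibition.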

[11] = NCI Yeast Anticancer Drug Screen. Data for the wt2 strain (AID 169);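 further: 0% = growth of vehicle-treated yeast cultures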; conditions: S. cerevisiae wt2 strain growth inhibition, stronger effect = higher value
Outline: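 Against vehicle-treated controls, the growth of yeast exposed to each compound was compared, and the inhibition was recorded.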

[12] = NCI Yeast Anticancer Drug Screen. Data for the mlh1 strain (AID 171);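 further: 0% = growth of vehicle-treated control cultures of the same strain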; conditions: S. cerevisiae mlh1 strain growth inhibition, stronger effect = higher value
Outline: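 Measured: yeast growth. Reference: vehicle-treated controls. Organism: strain with a defined alteration affecting DNA damage repair or cell cycle control, treated with compound.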

[13] = NCI Yeast Anticancer Drug Screen. Data for the sgs1 strain (AID 173);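 further: 0% = growth of vehicle-only control cultures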; conditions: S. cerevisiae sgs1 mutant, stronger effect = higher value
Outline: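 Each compound was added to cultures of the altered yeast strain. Growth was recorded, and inhibition was derived by comparison with vehicle controls.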

[14] = NCI Yeast Anticancer Drug Screen. Data for the mlh1 rad18 strain (AID 175); conditions: S. cerevisiae mlh1 rad18 strain growth inhibition, stronger effect = higher value
Outline: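 Genetically defined yeast (DNA repair-deficient) exposed to compounds; growth inhibition determined relative to vehicle.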

[15] = NCI Yeast Anticancer Drug Screen. Data for the rad18 strain (AID 177); conditions: S. cerevisiae rad18 mutant growth inhibition, stronger effect = higher value
Outline: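 Vehicle-treated cultures served as the baseline for scoring compound-induced growth inhibition in DNA-repair-mutant yeast.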

[16] = at 5.0 µM (retest, dose inferred, filed as 0.5)
[17] = at 50.0 µM (retest, dose inferred, filed as 5.0)

Measured: growth inhibition

O=C(Nc1ccccc1)C(=O)C(C(=O)c1ccccc1)C(c1ccccc1)c1ccccc1 (stereo unspecified)
active: [4]; [17] 86% | [4]; at 50.0 µM 82.5% | [5]; [17] 78% | [14]; [17] 74% | [14]; at 50.0 µM 79.8%
inactive: [1]; at 1.2 µM 3% | [1]; at 3.7 µM 5% | [1]; at 11.0 µM 4% | [1]; at 33.0 µM 10% | [1]; at 100.0 µM 28% | [2]; at 1.2 µM 0% | [2]; at 3.7 µM 0% | [2]; at 11.0 µM 1% | [2]; at 33.0 µM 2% | [2]; at 100.0 µM -1% | [3]; at 1.2 µM 2% | [3]; at 3.7 µM 1% | [3]; at 11.0 µM 5% | [3]; at 33.0 µM 8% | [3]; at 100.0 µM 42% | [4]; at 1.2 µM 1% | [4]; at 3.7 µM -6% | [4]; [16] 11% | [4]; at 11.0 µM -3% | [4]; at 33.0 µM 26% | [4]; at 100.0 µM 37% | [5]; at 1.2 µM 8% | [5]; at 3.7 µM 7% | [5]; [16] -11% | [5]; at 11.0 µM 10% | [5]; at 33.0 µM 22% | [5]; at 50.0 µM 15.9% | [5]; at 100.0 µM 35% | [6]; at 1.2 µM 3% | [6]; at 3.7 µM 0% | [6]; at 11.0 µM 5% | [6]; at 33.0 µM 18% | [6]; at 100.0 µM 36% | [7]; [16] -5% | [7]; [17] 20% | [7]; at 50.0 µM 29.4% | [8]; at 1.2 µM 5% | [8]; at 3.7 µM 2% | [8]; at 11.0 µM 6% | [8]; at 33.0 µM 24% | [8]; at 100.0 µM 39% | [9]; [16] 5% | [9]; [17] 53% | [9]; at 50.0 µM 41.2% | [10]; at 1.2 µM 2% | [10]; at 3.7 µM 0% | [10]; [16] -2% | [10]; at 11.0 µM 3% | [10]; at 33.0 µM 9% | [10]; [17] 33% | [10]; at 50.0 µM 58.3% | [10]; at 100.0 µM 18% | [11]; at 1.2 µM 1% | [11]; at 3.7 µM 2% | [11]; at 11.0 µM 2% | [11]; at 33.0 µM 12% | [11]; at 100.0 µM 43% | [12]; at 1.2 µM 3% | [12]; at 3.7 µM 2% | [12]; at 11.0 µM 3% | [12]; at 33.0 µM 16% | [12]; at 100.0 µM 31% | [13]; at 1.2 µM 2% | [13]; at 3.7 µM 3% | [13]; at 11.0 µM 3% | [13]; at 33.0 µM 32% | [13]; at 100.0 µM 56% | [14]; [16] -13% | [15]; at 1.2 µM 7% | [15]; at 3.7 µM 10% | [15]; at 11.0 µM 22% | [15]; at 33.0 µM 41% | [15]; at 100.0 µM 47%

CCCCN(CCCC)CCSc1ccc(Cl)cc1
inactive: [1]; at 1.2 µM -1% | [1]; at 3.7 µM 7% | [1]; at 11.0 µM 12% | [1]; at 33.0 µM 31% | [2]; at 1.2 µM -10% | [2]; at 3.7 µM -20% | [2]; at 11.0 µM 13% | [2]; at 33.0 µM 35% | [2]; at 100.0 µM 55% | [3]; at 1.2 µM -4% | [3]; at 3.7 µM -8% | [3]; at 11.0 µM -5% | [3]; at 33.0 µM -5% | [4]; at 1.2 µM -18% | [4]; at 3.7 µM -20% | [4]; [16] 2% | [4]; at 11.0 µM -15% | [4]; at 33.0 µM 28% | [4]; [17] 18% | [5]; at 1.2 µM -5% | [5]; at 3.7 µM -5% | [5]; [16] 3% | [5]; at 11.0 µM -7% | [5]; at 33.0 µM -8% | [5]; [17] 66% | [6]; at 1.2 µM 3% | [6]; at 3.7 µM -5% | [6]; at 11.0 µM 0% | [6]; at 33.0 µM 12% | [7]; [16] 2% | [8]; at 1.2 µM -12% | [8]; at 3.7 µM -12% | [8]; at 11.0 µM -13% | [8]; at 33.0 µM -11% | [8]; at 100.0 µM 59% | [9]; [16] 0% | [9]; [17] 4% | [10]; at 1.2 µM -9% | [10]; at 3.7 µM -5% | [10]; [16] 5% | [10]; at 11.0 µM -7% | [10]; at 33.0 µM 3% | [10]; [17] 43% | [11]; at 1.2 µM -5% | [11]; at 3.7 µM 3% | [11]; at 11.0 µM 13% | [11]; at 33.0 µM 45% | [12]; at 1.2 µM -14% | [12]; at 3.7 µM -11% | [12]; at 11.0 µM -9% | [12]; at 33.0 µM 17% | [13]; at 1.2 µM -10% | [13]; at 3.7 µM -7% | [13]; at 11.0 µM 10% | [13]; at 33.0 µM 42% | [14]; [16] 3% | [15]; at 1.2 µM -8% | [15]; at 3.7 µM -11% | [15]; at 11.0 µM -7% | [15]; at 33.0 µM 2%
active: [1]; at 100.0 µM 93% | [3]; at 100.0 µM 73% | [4]; at 50.0 µM 87.3% | [4]; at 100.0 µM 96% | [5]; at 50.0 µM 94.7% | [5]; at 100.0 µM 92% | [6]; at 100.0 µM 92% | [7]; [17] 70% | [7]; at 50.0 µM 82.4% | [9]; at 50.0 µM 79.4% | [10]; at 50.0 µM 94.5% | [10]; at 100.0 µM 92% | [11]; at 100.0 µM 97% | [12]; at 100.0 µM 91% | [13]; at 100.0 µM 95% | [14]; [17] 80% | [14]; at 50.0 µM 88.2% | [15]; at 100.0 µM 89%
